Hits are enriched below; roughly 9.4% of the tested compounds scored in any of these assays.
SARS PLpro yeast – blocks SARS-CoV papain-like protease in a yeast assay | S. cerevisiae expressing SARS-CoV PLpro, growth rescue | Potency, µM (top dose mostly 32.9 µM), hits mostly activators | 330,000 compounds, 0.19% hits | AID 485353; calls by dose curve; further: nearly all actives have a fitted effect of over 55% in size
Pf growth 48h – inhibits P. falciparum growth in the first generation, 48 h; P. falciparum luciferase growth in erythrocytes, 48 h; Potency, µM (top dose mostly 28.7 µM), hits mostly inhibitors; 310,000 compounds, 5.9% hits
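Luminescence readout; reporter = integrated firefly luciferase in P. falciparum. RBC culture at 2% hematocrit, 0.1% parasitemia final, 37 C/5% CO2; decreased signal taken as growth inhibition.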
Pf growth 96h – inhibits malaria parasite growth, 96 h | 320,000 compounds, 6.9% hits | P. falciparum luciferase reporter growth, 96 h | Potency, µM (highest dose often 28.7 µM), actives largely listed as inhibitors | AID 504834
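Cell-based qHTS: luciferase-tagged P. falciparum in erythrocytes (2% hematocrit, 0.05% parasitemia final) incubated with compounds for 96 hours, 37 C, 5% CO2; luciferase detection reagent then added and luminescence measured.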
AMA1-RON2 inh – disrupts binding of P. falciparum AMA1 to RON2; AlphaScreen AMA1-biotinylated RON2 peptide binding; Potency, µM (top dose mostly 58.2 µM), hits mostly inhibitors; 360,000 compounds, 0.2% hits; AID 720542; further: nearly all actives have a fitted effect of over 45% in size
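AMA1 (3D7) with his tag at 25 nM final met compounds first, then biotinylated RON2 peptide at 25 nM; detection used donor plus acceptor beads, 10 µg/mL apiece, read by AlphaScreen after 30 min at room temperature.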
A number is an active result; - = inactive; ? = inconclusive; . = no result given; [ ] = dose if it differs, or a comment. Unless noted, the call rests on the fitted dose curve; in most records, active means well fitted curve in the direction sought with a large enough effect; inconclusive means small, poorly fitted or top-dose-only effect, or another doubt; inactive means no such curve, though single readings can be large; an effect the other way counts as inactive or inconclusive.

SMILES | SARS PLpro yeast | Pf growth 48h | Pf growth 96h | AMA1-RON2 inh
CN(C)CCNc1nc2sc3c(c2c(=O)n1CCc1ccccc1)CCCCC3 | - | 2.1µM | 2.3µM | -
O=C(CC1C(=O)NCCN1Cc1ccc(-c2ccccc2)cc1)NC1CCC1 (configuration not stated) | - | ? | - | -
COC(=O)C1=C(C#N)NC(C)=C(C(=O)OC(C)C)C1c1cccc([N+](=O)[O-])c1 (configuration not stated) | . | 7.6µM | 1.2µM | .
CNC(=S)NN=C(C)c1ccc(OC)cc1O | . | . | . | -
CCNc1nc(C)nc2c1oc1ccccc12 | - | - | 0.657µM | -
CSc1nc(N)c(C(=O)N(c2ccccc2)c2ccccc2)s1 | . | . | . | -
CCOc1ccc(OCCC(=O)OCC(=O)c2c(N)n(C)c(=O)n(C)c2=O)cc1 | - | ? | - | -
CCCOc1ccc(C(=O)NNC(=S)NC(=O)c2cccs2)cc1 | - | ? | ? | -
O=C(CCN1C(=O)/C(=C/c2ccccc2)SC1=S)NC1CCS(=O)(=O)C1 (configuration not stated) | - | ? | 13.1µM | -
CC(C)CNC(=O)c1nc(-c2ccccc2)n(-c2ccccc2)n1 | - | - | - | -
CC(C)(C)OC(=O)N[C@H](C(=O)OC(C)(C)C)c1ccc2c(c1)OCO2 | - | 12µM | ? | ?
Cc1cccc(C(=O)Nc2nnc(C3=COCCO3)o2)c1 | - | - | ? | -
CN(C)c1ccc(C=Nc2ccc(N(C)C)cc2)cc1 | - | ? | - | ?
Cc1ccc(S(=O)(=O)N2CCCCC2)cc1NC(=O)C1CCN(C(=O)OC(C)(C)C)CC1 | . | . | . | -
COc1ccc(-c2noc(-c3ccccc3C(=O)Nc3cccnc3)n2)cc1 | - | ? | - | -
COc1ccc(NC(=O)CS(=O)c2cccc(Cl)c2)cc1 (configuration not stated) | - | - | ? | -
COc1cccc(OCC(=O)NNC(=O)c2ccc3ccccc3c2)c1 | - | - | - | -
COc1ccc(CCN(C)C(=O)CSc2nnnn2C)cc1OC | - | - | 10.4µM | -
COc1ccc([N+](=O)[O-])cc1NC(=O)c1ccc(-n2nc(C)cc2C)cc1 | - | - | - | -
CC(/C=N/NC(=O)c1cccc(F)c1)=C\c1ccccc1 | - | ? | - | -
CCN(CC(=O)Nc1ccc(OC)cc1)C(=O)c1oc2c(Cl)cccc2c1C | - | - | - | -
Cn1nc(-c2ccc(Cl)cc2)nc2c(=O)n(C)c(=O)nc1-2 | - | ? | 0.93µM | .
CC(C)C[C@H]1C(=O)N2CCC[C@H]2[C@]2(O)O[C@](NC(=O)[C@@H]3C=C4c5cccc6[nH]c(Br)c(c56)CC4N(C)C3)(C(C)C)C(=O)N12 (some centres not stated) | - | 2.33µM | 4.15µM | -
Cc1ccc(C2CC(=O)N3CN(c4ccc(Br)cc4)CSC3=C2C#N)o1 (configuration not stated) | - | . | 4.65µM | -
CCN(CC)CCSc1nnc2c3ccccc3n(Cc3ccccc3)c2n1 | - | 5.2µM | ? | -
SMILES | SARS PLpro yeast | Pf growth 48h | Pf growth 96h | AMA1-RON2 inh
CC(C)Oc1cccc(C(=O)C2CCCN(S(C)(=O)=O)C2)c1 (configuration not stated) | - | - | 3.7µM | -
COc1ccc(OC)c(C2CC(=O)N3CN(c4cccc(Cl)c4)CSC3=C2C#N)c1 (configuration not stated) | - | . | 7.38µM | -
Clc1ccc(-n2cccc2CN2CCc3c([nH]c4ccccc34)C2c2ccccn2)nc1 (configuration not stated) | - | 9.3µM | 10µM | -
CCCc1nc2sc(C(=O)OCC)c(N)c2c2c1COC(C)(C)C2 | - | - | . | -
CCn1c(C)c(P(c2ccccc2)c2ccccc2)[n+]2ccccc12 | - | 1.5µM | 8.3µM | -
Cc1ccc(NS(=O)(=O)c2cccc(C(=O)O)c2)cc1S(=O)(=O)N1CCCCC1 | - | ? | - | -
CCCS(=O)(=O)N1CCC(C(=O)NCCc2ccc(C)cc2)CC1 | - | - | - | -
CCN(CC)S(=O)(=O)c1cccc(-c2cn3cccnc3n2)c1 | - | 4.1µM | 15µM | -
O=C(CN1C(=O)c2ccc([N+](=O)[O-])cc2C1=O)NC1CCS(=O)(=O)C1 (configuration not stated) | - | - | - | -
CCOc1ccccc1C(=O)N[C@H](C(=O)Nc1ccc(OC)c(S(=O)(=O)N2CCOCC2)c1)C(C)C | - | 13.1µM | ? | -
O=C(CN1CCSC1=NCc1ccccc1)c1ccc(Cl)c(Cl)c1 | - | ? | 9.3µM | -[2.32 µM]
COC(=O)c1ccc(NC(=O)CCN2CCCCC2)cc1 | - | - | 1.5µM | -
Cc1occc1C(=O)N(C)CC1CCCN(CCc2ccc(Cl)cc2)C1 (configuration not stated) | . | . | . | -
Nc1ccc(N2CCCCCC2)cc1 | - | 0.41µM | ? | .
CCOc1ccc(N2CC(C(=O)Nc3ccc(S(=O)(=O)N4CCOCC4)cc3)CC2=O)cc1 (configuration not stated) | - | - | . | -
Cc1cc(/C=C2\C(=N)N3N=C(S(C)(=O)=O)SC3=NC2=O)c(C)n1Cc1ccccc1 | - | ? | - | -
CC(=O)c1cccc(NC(=O)C(CC(C)C)NC(=O)C2CCCCC2)c1 (configuration not stated) | - | 5.9µM | - | -
O=C(/C=C/c1ccccc1Cl)NCc1ccccc1 | - | - | - | -
C/C(CCc1oc2c(Br)cc(Br)cc2c1-c1ccc(C)o1)=N\O | - | ? | - | 3.8µM
CS(=O)(=O)c1ccc(C(=O)Nc2ccc(-c3nc4ccccc4[nH]3)cc2)cc1 | - | 1.9µM | - | -
CC(C)Cn1c(-c2cc([N+](=O)[O-])ccc2Cl)nc2c1c(=O)[nH]c(=O)n2Cc1ccccc1 | - | 5.2µM | 2.6µM | -
CCOc1ccc(CCN2CN(C3CCCCC3)CNC2=S)cc1OCC | - | ? | - | -
C=CCN(CC=C)Cc1c(O)ccc2c1oc(=O)c1ccccc12 | . | . | . | 21µM
COc1ccc(C(C)=O)cc1CC(=O)Nc1cccc(S(=O)(=O)N2CCOCC2)c1 | -[6.58 µM] | 13.1µM | 7.38µM | -
Cc1cc2nc(/C=C/c3cccnc3)[nH]c2cc1C | - | - | - | -
SMILES | SARS PLpro yeast | Pf growth 48h | Pf growth 96h | AMA1-RON2 inh
Cc1ccc(Cn2ccsc2=NC(=O)CCl)cc1 | - | ? | ? | -
COc1ccc(C(NC(=O)CN2C(=O)NC3(CCc4ccccc43)C2=O)c2ccccc2)cc1 (configuration not stated) | - | 12µM | ? | -
Cc1ccc(O)c(-c2cc(C(F)(F)C(F)F)nc(-c3ccccc3)n2)c1 | - | ? | 8.3µM | -
O=C(O)c1cccc(Nc2ncnc3ccccc23)c1 | - | - | ? | -
COc1ccc(NC(=O)NN2CCN(C)CC2)cc1OC | - | - | - | -
COCC1CCCCN1Cc1cn(-c2ccccc2)nc1-c1ccc2c(c1)OCO2 (configuration not stated) | - | ? | ? | -
Nc1ccc(N)c(C(=O)O)c1 | - | . | . | 8.9µM

High-throughput results deposited in PubChem BioAssay by National Center for Advancing Translational Sciences (NCATS).
